# Assay outcomes (PubChem BioAssay)
# The list is not random: actives were taken first. Their share in the collection is about 19%.
# HepG2 tox: qHTS for Inhibitors of TGF-b: Cytotox Counterscreen; HepG2 CAGA-GFP viability, ATP luminescence, 18 h; 410,000 compounds, 0.76% hits; Potency, µM (highest dose often 46.1 µM), for inactives: top-dose activity change, negative = cytotoxicity, actives largely listed as cytotoxic; further: potency means the concentration at half of the fitted maximal effect
#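 CellTiter-Glo luminescence gave cytotoxicity after 18 hours at 37 degrees C. The cells were HepG2 CAGA-GFP in 1% FBS DMEM, stimulated with 500 pg/mL TGF-beta after compound addition. %Activity was normalised to no-cell wells (complete cell-killing) and DMSO (no toxicity), and curves were fitted and classified.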
# TDP1 cell noCPT: qHTS for Inhibitors of human tyrosyl-DNA phosphodiesterase 1 (TDP1): qHTS in cells in absence of CPT; 420,000 compounds, 15% hits; AID 686978, 2013; DT40 Tdp1-/- hTDP1 cells, no CPT, ATP luminescence, 48 h; Potency, µM (doses to about 46.2 µM), for the others: top-dose activity change, negative = growth inhibition, hits mostly inhibitors; further: potency means the concentration at half of the fitted maximal effect; on the % scale 0 is the no-effect control and ±100 the full control effect; nearly all actives have a fitted effect of over 55% in size
#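 Growth kinetics read by CellTiter-Glo luminescence after ≥48 hr at 37 °C. Cells: DT40 Tdp1-/- stably carrying human TDP1, 400 per well, compound exposure in the absence of CPT (DMSO vehicle).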
# TDP1 cell CPT: qHTS for Inhibitors of human tyrosyl-DNA phosphodiesterase 1 (TDP1): qHTS in cells in presence of CPT. chicken DT40 Tdp1-/-;hTDP1 cells + 20 nM CPT, ATP luminescence, 48 h. Potency, µM (doses to about 46.2 µM), for the others: at the highest dose activity change, negative = growth inhibition, usual class: inhibitors. 420,000 compounds, 12% hits; further: potency means the concentration at half of the fitted maximal effect; on the % scale 0 is the no-effect control and ±100 the full control effect; nearly all actives have a fitted effect of over 55% in size
#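 Chicken DT40 Tdp1-/- cells stably complemented with human TDP1 were seeded at 400 cells/well in medium containing 20 nM camptothecin, exposed to pin-transferred compounds, and grown at 37 °C for at least 48 hr. Viability was read as ATP luminescence.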
# TGFb inhibitor: qHTS for Inhibitors of TGF-b; HepG2 CAGA-GFP TGF-b/SMAD3 reporter, GFP fluorescence, 18 h; TGF-beta stimulated, 500 pg/mL final; Potency, µM (doses to about 46.1 µM), for the others: at the top dose activity, negative = inhibition, usual class: inhibitors; 410,000 compounds, 1.2% hits; further: potency means the concentration at half of the fitted maximal effect; on the % scale 0 is the no-effect control and ±100 the full control effect; nearly all actives have a fitted effect of over 65% in size
#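 GFP signal (ex488/em500-530) from TGF-beta-stimulated HEPG2 CAGA-GFP cells, 500 pg/mL final, 18 h at 37 degrees C in DMEM plus 1% FBS, normalized to unstimulated and DMSO-stimulated controls.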
# IL1B secr inh: qHTS for Inhibitors of Inflammasome Signaling: IL-1-beta AlphaLISA Primary Screen. THP-1 LPS/ATP IL-1B secretion, AlphaLISA, 16 h; stronger effect = lower value. activity change, % at 57.5 µM. 360,000 compounds, 4.7% hits. AID 743279, 2014; in the data active means activity change below about -50%; inconclusive means mostly about -30% to -49%; further: on the % scale 0 is the no-effect control and ±100 the full control effect
#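 Secreted IL-1B measured by AlphaLISA bead assay after 16 h compound exposure of THP-1 cells; compounds (final up to 57.5 uM) added 1 h before LPS (250 ng/mL) and ATP (1.25 mM) stimulation; lower signal means less secretion.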
# S-ASM inh: Inhibitors of Secretory Acid Sphingomyelinase (S-ASM): qHTS; placental ASM, HMU-PC fluorogenic substrate, 60 min; Potency, µM (highest dose often 57.5 µM), without a hit: at the highest dose activity change, negative = inhibition, actives largely listed as inhibitors; 340,000 compounds, 0.006% hits; further: potency means the concentration at half of the fitted maximal effect
# Target sequence (P17405 47-631 limits assumed): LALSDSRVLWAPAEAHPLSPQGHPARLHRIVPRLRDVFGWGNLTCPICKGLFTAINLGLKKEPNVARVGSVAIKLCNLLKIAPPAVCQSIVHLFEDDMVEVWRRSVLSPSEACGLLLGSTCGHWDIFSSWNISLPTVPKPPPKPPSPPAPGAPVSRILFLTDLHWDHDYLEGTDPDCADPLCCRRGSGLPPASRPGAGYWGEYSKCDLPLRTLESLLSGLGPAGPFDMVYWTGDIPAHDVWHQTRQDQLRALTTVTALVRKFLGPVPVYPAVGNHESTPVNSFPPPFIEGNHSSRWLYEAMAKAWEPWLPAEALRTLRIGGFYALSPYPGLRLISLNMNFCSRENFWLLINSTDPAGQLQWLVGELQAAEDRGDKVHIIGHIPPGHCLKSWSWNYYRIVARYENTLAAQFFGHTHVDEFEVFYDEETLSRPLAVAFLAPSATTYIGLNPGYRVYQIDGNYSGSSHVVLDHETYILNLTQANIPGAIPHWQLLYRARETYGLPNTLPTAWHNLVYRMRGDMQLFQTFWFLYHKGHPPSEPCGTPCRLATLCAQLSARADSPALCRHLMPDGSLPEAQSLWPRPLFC
#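 Steps: dispense placental human ASM, pin compound, wait 10 min at room temperature, add HMU-PC0 substrate at 9 uM final, incubate 60 min at 37 °C, add stop solution raising pH to 10, read fluorescence.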
# An asterisk follows results filed as active; i = inactive; ? = inconclusive; . = no result shown; [ ] = remark or other dose. Unless noted, the call rests on the fitted dose curve; in most records, active means well fitted curve in the direction sought with a large enough effect; inconclusive means small, poorly fitted or top-dose-only effect, or another doubt; inactive means no such curve, though single readings can be large; an effect the other way counts as inactive or inconclusive.
SMILES,HepG2 tox,TDP1 cell noCPT,TDP1 cell CPT,TGFb inhibitor,IL1B secr inh,S-ASM inh
Cc1ccc(-c2cn(-c3ccc(Cl)cc3)c(S(=O)(=O)CC(=O)Nc3ccccc3)n2)cc1,-32%,?,26µM*,?,.,.
CCOC(=O)c1ccc(NC(=O)C2CCN(S(=O)(=O)CC)CC2)cc1,-3%,-28%,-17%,4%,-14,-1%
Cc1ccc2c(c1)N(S(=O)(=O)c1cc(-c3onc(C)c3C)ccc1C)CCO2,-13%,9.2µM*,23µM*,?,?,-2%
COc1cccc2c1Oc1ncccc1N(C(=O)Nc1cccc(Cl)c1)C2,3%,?,?,-21%,.,.
COc1ccc(CCNCC(O)COc2ccc(Cl)cc2)cc1OC (stereo unspecified),-9%,-17%,?,1%,?,4%
CC(=O)C1=C(C)Nc2ncnn2C1c1cccc(O)c1 (stereo unspecified),-6%,13%,?,-10%,0,10%
CC(=O)c1ccc2c(c1)CC1(C2)Cc2cc3c(cc2C1)C(=O)CC3 (stereo unspecified),-45%,3.3µM*,5.2µM*,?,14,?
Cc1nccn1CCCN1C(=O)OC2(CCCCC2)C1(C)O (stereo unspecified),-3%,21µM*,?,0%,17,2%
COc1ccc(/C=C2\SC(=S)N(CCCC(=O)N3CCCCC3CCO)C2=O)cc1 (stereo unspecified),-33%,?,?,?,-9,?
C[C@@]12C(=O)N(c3ccc(Br)cc3)C(=O)N1[C@@H]1c3ccccc3OC[C@@H]1[C@H]2c1ccccc1,-2%,18µM*,?,-2%,-2,-11%
O=C(NC1CCCCC1)c1ccc(CSc2nc3cccnc3n2Cc2cccc(F)c2)cc1,-31%,5.2µM*,10µM*,?,.,.
C=CCN(Cc1nc(-c2ccccc2)no1)C(=O)c1ccoc1C,4%,?,29µM*,1%,-7,-4%
OCCN(CCO)c1cc2c3ccccc3ccc2c2ccccc12,-17%,16µM*,?,?,-65*,394%
CCOc1ccccc1CNC(=O)c1cn(-c2ccc(OC)cc2)c(=O)c2ccccc12,-11%,?,?,-13%,.,.
CN(C)c1nc2c(c(=O)n(C)c(=O)n2C)n1Cc1ccccc1,1%,-26%,-12%,0%,43,3%
COC(=O)Cn1c(=NC(=O)C2COc3ccccc3O2)sc2cc(S(N)(=O)=O)ccc21 (stereo unspecified),-13%,18µM*,?,-15%,-52*,-2%
COCC(=O)N[C@@H]1c2ccccc2CC[C@@H]1OCc1ccccc1,2%,-12%,5%,4%,-9,-1%
CCN(C(=O)COC(=O)CCCc1c[nH]c2ccccc12)c1c(N)n(Cc2ccccc2)c(=O)[nH]c1=O,8%,-26%,?,1%,11,-1%
Cc1ccc(C(=O)O/N=C(\N)c2cccc([N+](=O)[O-])c2)cc1,-2%,-15%,-30%,-3%,1,-4%
CC#CC(=O)NCC1(N(C)Cc2ccccc2)Cc2ccccc2C1,-9%,-6%,-21%,-25%,0,-5%
Cc1cc(C)cc(NC(=O)Cn2c(=O)n(Cc3ccco3)c(=O)c3oc4ccccc4c32)c1,-2%,-34%,?,-19%,.,.
Cc1ccc2nc(N(Cc3cccnc3)C(=O)COc3ccccc3)sc2c1,-2%,-8%,?,0%,.,.
COc1ccc(CCNC(=O)C2CC3Cn4c(nc5ccccc54)C3N2Cc2ccccc2)cc1 (stereo unspecified),-12%,18µM*,?,?,21,-2%
COc1cccc(NC(=O)C2=COCCO2)c1,0%,2%,-30%,-27%,-3,-1%
COc1ccc(C(=O)CSc2nnc(-c3ccccn3)n2Cc2ccco2)cc1,4%,?,-9%,0%,10,-1%
SMILES,HepG2 tox,TDP1 cell noCPT,TDP1 cell CPT,TGFb inhibitor,IL1B secr inh,S-ASM inh
O=C(CN1C(=O)NC(Cc2c[nH]c3ccccc23)C1=O)NCC(F)(F)F (stereo unspecified),-7%,3%,-1%,-14%,4,-1%
CN(CCOc1ccc(Cl)cc1)C(=O)c1cc([N+](=O)[O-])ccc1N1CCOCC1,-14%,12µM*,21µM*,-17%,-5,-18%
Cc1cc(OCC(=O)Nc2ccccc2N2CCOCC2)c(C(C)C)cc1Cl,-20%,15µM*,16µM*,?,-12,-2%
CCN(C(=O)c1ccc(C(C)(C)C)cc1)c1nnc(Cn2nnc3ccccc32)s1,-1%,8.2µM*,7.3µM*,19%,-15,-5%
COc1cc(SSc2cc(OC)cc([N+](=O)[O-])c2N)c(N)c([N+](=O)[O-])c1,-58%,4.1µM*,4.6µM*,?,-77*,-14%
CCCCNC(=S)N/N=C/c1ccc(OCC(=O)Nc2c(C)cc(C)cc2C)c(OC)c1,-15%,?,-28%,-2%,27,-2%
CCn1c(SCC(N)=O)nc2cc(S(=O)(=O)N3CCOCC3)ccc21,-26%,-3%,-26%,-26%,-6,5%
Cc1cc(C(=O)N2CCc3ccccc32)n(-c2ccccc2)n1,-54%,18µM*,?,-11%,36,-2%
CCN(CC)c1nc(NN)nc(Nc2ccc(C)c(Cl)c2)n1,-1%,?,?,-31%,-76*,-20%
Cc1ccc(NC(=O)CSc2cn(CC(=O)N3CCOCC3)c3ccccc23)cc1Cl,-20%,21µM*,21µM*,?,.,.
NCC(=O)NNC(=O)OCC1c2ccccc2-c2ccccc21,-1%,-4%,-18%,5%,-2,6%
c1ccc(-c2nc(N3CCCCCC3)nc(-n3ccnc3)n2)cc1,-16%,?,?,4%,-3,-4%
COC(=O)c1cccc(C23CC4(C2)[C@H](CN(Cc2cccnc2)[C@@H]4c2ccccc2)C3c2ccc(C(F)(F)F)cc2)c1 (stereo partly specified),-21%,16µM*,16µM*,-8%,42,-9%
